The text below walks through data of the supplement of paper PMC10369915.

This assay has as its target SHP2 N-SH2 domain T42A. The experiment in a line: log2 enrichment relative to wild-type ITIM peptide; higher = stronger binding.
VFSVDYGGLDF [PD-1 ITIM pTyr223 peptide variant E225G]: the log2 enrichment is -1.11. Next, VHSVDYGELDF [PD-1 ITIM pTyr223 peptide variant F219H]: 0.536; VFSVDYGESDF [PD-1 ITIM pTyr223 peptide variant L226S]: -1.51; VFSVDYGELDQ [PD-1 ITIM pTyr223 peptide variant F228Q]: -1.43. Next, VFSVDYGDLDF [PD-1 ITIM pTyr223 peptide variant E225D]: -0.183.

Consider NFSVDYGELDF [PD-1 ITIM pTyr223 peptide variant V218N], for which the log2 enrichment amounted to 0.14.

VFGVDYGELDF [PD-1 ITIM pTyr223 peptide variant S220G] showed a log2 enrichment of -0.124.

As for VGSVDYGELDF [PD-1 ITIM pTyr223 peptide variant F219G], the log2 enrichment came to 0.639. Next, VFSVDYGEADF [PD-1 ITIM pTyr223 peptide variant L226A]: -1.51; VFSVDYGENDF [PD-1 ITIM pTyr223 peptide variant L226N]: -1.33; VFSVDYEELDF [PD-1 ITIM pTyr223 peptide variant G224E]: -0.506. Next, VFSVDYGELTF [PD-1 ITIM pTyr223 peptide variant D227T]: -0.714; VFSVDYGCLDF [PD-1 ITIM pTyr223 peptide variant E225C]: -0.897; VFSNDYGELDF [PD-1 ITIM pTyr223 peptide variant V221N]: -1.45. Next, VFSVDYGELDD [PD-1 ITIM pTyr223 peptide variant F228D]: -1.56.

The molecule GFSVDYGELDF [PD-1 ITIM pTyr223 peptide variant V218G] came in with a log2 enrichment of 0.152. As for VFSVDYGELDS [PD-1 ITIM pTyr223 peptide variant F228S], the log2 enrichment was -1.4.

In turn, VFDVDYGELDF [PD-1 ITIM pTyr223 peptide variant S220D] yielded a log2 enrichment of -0.682. As for VFSVDYGEQDF [PD-1 ITIM pTyr223 peptide variant L226Q], the figure is -1.5; as for VFSDDYGELDF [PD-1 ITIM pTyr223 peptide variant V221D], -1.38; as for VFSVTYGELDF [PD-1 ITIM pTyr223 peptide variant D222T], 0.636. Next, VFSVDYGEEDF [PD-1 ITIM pTyr223 peptide variant L226E]: -1.51. Next, EFSVDYGELDF [PD-1 ITIM pTyr223 peptide variant V218E]: -0.155; VFSVDYGELDE [PD-1 ITIM pTyr223 peptide variant F228E]: -1.51. In the case of VNSVDYGELDF [PD-1 ITIM pTyr223 peptide variant F219N], the log2 enrichment turned out to be 0.243. As for VFSVDYAELDF [PD-1 ITIM pTyr223 peptide variant G224A], the figure is 1; as for VFSVDYGETDF [PD-1 ITIM pTyr223 peptide variant L226T], -1.57. As for VTSVDYGELDF [PD-1 ITIM pTyr223 peptide variant F219T], the figure is 0.41; as for TFSVDYGELDF [PD-1 ITIM pTyr223 peptide variant V218T], -0.0485; as for AFSVDYGELDF [PD-1 ITIM pTyr223 peptide variant V218A], 0.0307. As for VFSVDYGELDA [PD-1 ITIM pTyr223 peptide variant F228A], the figure is -1.56; as for VFSVDYGELDC [PD-1 ITIM pTyr223 peptide variant F228C], -1.54; as for VFTVDYGELDF [PD-1 ITIM pTyr223 peptide variant S220T], 0.338.

In turn, VFEVDYGELDF [PD-1 ITIM pTyr223 peptide variant S220E] had a log2 enrichment of -0.481. Next, VFSADYGELDF [PD-1 ITIM pTyr223 peptide variant V221A]: -1.17. As for VFSVDYNELDF [PD-1 ITIM pTyr223 peptide variant G224N], the figure is -0.336. Next, VFSVDYGELDN [PD-1 ITIM pTyr223 peptide variant F228N]: -1.38. Regarding VFSVDYGSLDF [PD-1 ITIM pTyr223 peptide variant E225S], the log2 enrichment was -0.714. As for VFSEDYGELDF [PD-1 ITIM pTyr223 peptide variant V221E], the figure is -1.41.

QFSVDYGELDF [PD-1 ITIM pTyr223 peptide variant V218Q] showed a log2 enrichment of 0.0173. As for VFSVDYGQLDF [PD-1 ITIM pTyr223 peptide variant E225Q], the figure is 0.0512. Next, VFAVDYGELDF [PD-1 ITIM pTyr223 peptide variant S220A]: -0.133; VFSTDYGELDF [PD-1 ITIM pTyr223 peptide variant V221T]: -0.962. As for VFCVDYGELDF [PD-1 ITIM pTyr223 peptide variant S220C], the figure is -0.382. Take VFSVDYGELGF [PD-1 ITIM pTyr223 peptide variant D227G]: the log2 enrichment is -1.31.

VFSVDYSELDF [PD-1 ITIM pTyr223 peptide variant G224S]: the log2 enrichment stood at 0.528. With VCSVDYGELDF [PD-1 ITIM pTyr223 peptide variant F219C], the log2 enrichment was -0.255. As for VFSVAYGELDF [PD-1 ITIM pTyr223 peptide variant D222A], the figure is 1.52. As to VFSVDYQELDF [PD-1 ITIM pTyr223 peptide variant G224Q], the log2 enrichment was -0.168. As for VFSVDYDELDF [PD-1 ITIM pTyr223 peptide variant G224D], the figure is -0.746; as for VFQVDYGELDF [PD-1 ITIM pTyr223 peptide variant S220Q], -0.0797. As for VFSVDYCELDF [PD-1 ITIM pTyr223 peptide variant G224C], the figure is -0.184; as for SFSVDYGELDF [PD-1 ITIM pTyr223 peptide variant V218S], 0.0685.

For the molecule VFSCDYGELDF [PD-1 ITIM pTyr223 peptide variant V221C], the log2 enrichment is -0.523. On to VFSVDYGELCF [PD-1 ITIM pTyr223 peptide variant D227C], for which the log2 enrichment was -0.854.

On to VFSVDYGELQF [PD-1 ITIM pTyr223 peptide variant D227Q], for which the log2 enrichment is -0.79. Next, VFSVDYGELDG [PD-1 ITIM pTyr223 peptide variant F228G]: -1.54.

Molecule VFSVDYTELDF [PD-1 ITIM pTyr223 peptide variant G224T] came in with a log2 enrichment of 0.883. As for VFNVDYGELDF [PD-1 ITIM pTyr223 peptide variant S220N], the figure is -0.0661; as for VFSVDYGALDF [PD-1 ITIM pTyr223 peptide variant E225A], -0.501.
